Source: PubChem BioAssay AID1224817 (Yan Lab, Georgia Cancer Center, Augusta University, 2016)
The campaign covered roughly 2,000 compounds. About 25 (1%) were called active.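 The calls were made as follows: active = log2 luciferase ratio at or below -0.5849, meaning signal at two thirds of solvent-only control or lower; inactive = the rest.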 The full list was thinned out, with actives kept by preference.

Assay: eIF4E expression suppression, luciferase knock-in reporter – cell-based, HT1080, primary screen (AID 1224817);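 also: luciferase reports endogenous eIF4E expression since it is co-expressed from the native EIF4E locus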
Details: HT1080 EIF4E-luc2 knock-in reporter, 16 h, at 2.5 µM, active compounds read low

log2 luciferase activity ratio, inactive:
O=C(O)C(O)C(O)C(O)C(=O)CO (stereo not given) -0.272, CC(=O)CC(=O)Nc1ccc2ccccc2c1 0.376, CC1CC(C)CN(S(=O)(=O)c2cc(Cl)c(Oc3ccc([N+](=O)[O-])cc3Cl)c(Cl)c2)C1 (stereo not given) 0.55, NCCN1C(=O)c2ccccc2C1(O)c1ccc(Cl)cc1 (stereo not given) 0.275, CNC1C(OC2C(OC3C(O)C(O)C(N=C(N)N)C(O)C3N=C(N)N)OC(C)C2(O)/C=N/NC(N)=S)OC(CO)C(O)C1O (stereo not given) -0.0125, CN(C)Cc1cc(C(=O)O)cc(CN(C)C)c1O -0.293, O=C(O)c1nn(-c2ccc(Cl)cc2)c2c1C(=O)c1ccccc1C2=O 0.061, CC(C)Cn1cnc2c(SCc3ccc(Cl)cc3Cl)nc(N)nc21 0.484, COc1ccc2c3c(ccc2c1)NC(C(=O)O)CC3 (stereo not given) 1.85, CC[C@@H]1CN(C)[C@H]2Cc3c([nH]c4ccccc34)C(=O)C[C@H]1C2C(=O)OC (stereo not given in full) -0.243, NCCSc1nc(-c2ccccc2)c(-c2ccccc2)o1 -0.0133, Cc1cc(N2CCOCC2)nc2ccc(Cc3ccc4nc(N5CCOCC5)cc(C)c4c3)cc12 0.197, Cc1cc(=O)oc2c(OS(C)(=O)=O)c(OS(C)(=O)=O)ccc12 0.0541, O=S1(=O)OC(c2ccc(O)cc2)(c2ccc(O)cc2)c2ccccc21 0.424, O=C(O)C1Cc2c([nH]c3ccccc23)C(CCCCO)N1 (stereo not given) -0.0145, Oc1ccc2ccccc2c1CN(Cc1c(O)ccc2ccccc12)C1CCCCC1 -0.018, NC1(C(=O)NC2(C(=O)O)CCCC2)CCCC1 0.0359, CCC(C(=O)C(C)C(O)C(C)CCc1ccc(C)c(O)c1C(=O)O)C1OC(CC)(C2CCC(O)(CC)C(C)O2)CC1C (stereo not given) -0.243, O=C(O)c1nnsc1-c1csnn1 -0.0043, CC(C)Cn1cnc2c(Sc3c([N+](=O)[O-])ncn3C)nc(N)nc21 -0.473, C/C(=N\NC(=O)c1ccncc1)c1ccccc1Cl 0.497, Nc1ccc2[nH]cc(CCC(=O)O)c2c1 -0.0435, CC(C)(CC(=O)Nc1ccccc1)C(=O)O -0.26, O=C(O)[C@H](c1ccccc1)[C@@H](C(=O)O)c1ccccc1 -0.0929, Oc1ccc(-c2nc(-c3cccnc3)c(-c3ccc(F)cc3)[nH]2)cc1 -0.338, O=C(O)c1ccc(Cc2ccccc2C(=O)O)cc1 -0.21, Cc1c(-c2nc(N)nc(C3CC3)c2C)nc(N)nc1C1CC1 -0.199, O=C(O)/C=C\C(=O)Nc1ccccn1 0.0837, O=[N+]([O-])c1ccc(C2=Nn3c(nnc3-c3ccc(Cl)cc3)SC2)o1 0.0802, OC1(c2ccccc2)c2ccccc2NC2=NCCN21 (stereo not given) 0.416, Cc1ccn2c(CCc3nnc4cc(C)ccn34)nnc2c1 -0.0744, Cc1cc2ccccc2c[n+]1CC(O)C[n+]1cc2ccccc2cc1C -0.0398, NNC(=O)CS(=O)(=O)Nc1ncccn1 -0.266, Sc1ccc2ccccc2c1CNCc1ccccc1 0.379, O=C(O)c1ccc(NS(=O)(=O)Cc2ccccc2)cc1 0.0192, NC(Cc1nn[nH]n1)C(=O)O (stereo not given) -0.174, OC1C(O)C(O)C(O)C(O)C1O (stereo not given) -0.102, CC1=CC(C2/C(=N/O)C=C(C)CC2(C)C)C(O)C(C)(C)C1 (stereo not given) -0.118, NC(CCCCO)C(=O)O (stereo not given) 0.0343, CC(C)(C)CC(C)(C)c1cc(O)c(O)c(CN2CCCCC2)c1 -0.183, N=C1C(O)C2(I)c3ccccc3N3C(=N)C(O)C4c5ccccc5N1C4C32 (stereo not given) 0.988, O=C(O)Cc1c(O)ccc2ccccc12 -0.364, N#CC[N+]1(Cc2ccccn2)CCCC1 -0.0477, CN(C)CCC(=O)[C@@]1(O)CC[C@H]2[C@@H]3CC=C4C[C@@H](O)CC[C@]4(C)[C@H]3CC[C@@]21C 0.263, NC(CC(=O)O)(Cc1ccccc1)C(=O)O (stereo not given) -0.129, C=C1C(=O)O[C@H]2[C@H]1[C@H](OC(=O)/C(C)=C\C)CC(=C)[C@@H]1[C@H](O)[C@H]3O[C@@]3(C)[C@@]12O 0.0107, O=C(O)CNC(=O)c1ccccc1O 0.226, N=C(N)c1ccc(/C=C/c2ccc(C(=N)N)cc2)cc1 -0.247, NC(=O)N/N=C1/CCC(O)CC1CC(=O)O (stereo not given) -0.0076, O=C(O)/C=C/C(=O)Nc1cccc2c1-c1ccccc1C2=O -0.335, O=C(O)/C(=C\c1ccc(O)cc1)c1cccc2ccccc12 -0.199, O=C1COC(c2ccccc2O)=NN1CCCN1CCCC1 0.0493, Cc1[nH]n(-c2ccc(S(=O)(=O)O)cc2)c(=O)c1N=Nc1ccccc1 0.391, O=C(O)CC1OCC=C2C[N+]3([O-])CCC45c6ccccc6NC4C1C2CC53 (stereo not given) 0.195, COc1cc2c(cc1OC)C(CCN)=NCC2 -0.216, O=C1c2cccc([N+](=O)[O-])c2C(=O)N1c1ncn[nH]1 -0.0931

log2 luciferase activity ratio, active:
COc1ccc(CCN(C)CCCC(C#N)(c2ccc(OC)c(OC)c2)C(C)C)cc1OC (stereo not given) -0.662, Oc1cccnc1CN1CCCCC1 -0.635, O=C(O)CC1(C(=O)O)CCCCC1 -0.621, O=C(O)Cc1c[nH]c2ccc(F)cc12 -0.736
